Screening results deposited in PubChem by National Center for Advancing Translational Sciences (NCATS).
ALDH1A1 inh – blocks purified human ALDH1A1 activity | P00352 | Purified ALDH1A1, NADH fluorescence, propionaldehyde substrate | Potency, µM (series often up to 75.3 µM), inactives show top-dose activity, negative = inhibition, most hits filed as inhibitors | 220,000 compounds, 7.3% hits | AID 1030;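 note: potency is the fitted concentration of half-maximal effect; plate controls were no enzyme wells and a reference inhibitor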
Target sequence (P00352 whole entry, looked up): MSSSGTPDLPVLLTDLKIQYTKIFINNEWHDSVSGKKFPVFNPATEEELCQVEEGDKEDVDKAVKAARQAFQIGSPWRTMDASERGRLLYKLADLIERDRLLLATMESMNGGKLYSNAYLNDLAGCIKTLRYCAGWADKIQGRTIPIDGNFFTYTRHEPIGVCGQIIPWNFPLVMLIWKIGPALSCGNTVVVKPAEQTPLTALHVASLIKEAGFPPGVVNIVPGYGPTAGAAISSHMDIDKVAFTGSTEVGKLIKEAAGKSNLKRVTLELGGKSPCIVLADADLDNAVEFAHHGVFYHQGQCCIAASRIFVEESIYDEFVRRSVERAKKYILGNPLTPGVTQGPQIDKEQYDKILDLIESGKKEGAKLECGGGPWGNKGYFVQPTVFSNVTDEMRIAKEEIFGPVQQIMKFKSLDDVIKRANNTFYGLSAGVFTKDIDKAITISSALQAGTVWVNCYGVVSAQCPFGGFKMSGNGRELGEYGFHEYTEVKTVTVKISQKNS
HPGD block – HPGD (human) dehydrogenase inhibition | P15428 | purified HPGD, NADH fluorescence kinetic, PGE2 substrate | Potency, µM, without a hit: at the top dose activity change, negative = inhibition, hits mostly inhibitors | 150,000 compounds, 4.3% hits | AID 894; note: potency is the fitted concentration of half-maximal effect
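20 nM HPGD preincubated 15 min at room temperature with compound in 50 mM Tris-HCl pH 8, 0.01% Tween 20. Started with 1 mM NAD+ and 30 uM prostaglandin E2; NADH fluorescence (360/450 nm) read 5 times over 30-s intervals, last minus first.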
PNC assembly inh – blocks assembly of the perinucleolar compartment | PC3M PTB-GFP, PNC prevalence imaging, 16 h; stronger effect = lower value | activity change (PNC), negative = inhibition, % at 10 µM | 140,000 compounds, 3.1% hits | AID 2417;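 active = readout at or below -70, meaning at least 70% loss of cells showing the perinucleolar compartment, a nuclear body marking cancer cells; inconclusive = readout between -30 and a set limit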;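 note: plate controls were DMSO wells for no effect and camptothecin positive control wells for full effect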
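Compounds are pinned in duplicate onto adhered PC3M cells stably expressing GFP-tagged PTB and incubated 16 h at 37 C. Cells are then fixed, nuclei stained with Hoechst, and PNC-positive cells counted.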
The depositor's hits bear a star; u = inconclusive; x = no result shown; [ ] = dose if it differs, or a comment. Most compounds without a hit are left out; they make up all but 11% or so of the library. Unless noted, calls come from the whole dose curve; as a rule, active = well fitted inhibition curve with a large enough effect (not every such curve was filed as active); inconclusive = small, poorly fitted or top-dose-only effect, or another doubt; inactive = no such curve, though single readings can be large or run the other way. Unless noted, % is set by controls: 0 for no effect and ±100 for the full control effect.

SMILES	ALDH1A1 inh	HPGD block	PNC assembly inh
CC(C)(C)c1nnc(NC(=O)c2cccnc2)s1	0.6%	x	x
CCn1c(CCC(=O)Nc2nc3c(s2)CCCC3)nc2cc(S(=O)(=O)N(C)C)ccc21	15.8µM*	-7.4%	-4.4
Cc1ccc(OCC(=O)N(Cc2ccc(N(C)C)cc2)C2CCS(=O)(=O)C2)cc1 (configuration not stated)	17.8µM*	-11.3%	-14.3
CCOC(=O)C1CCN(CCC(=O)Nc2ccc(C)cc2)CC1	4.6%	x	x
CCCCn1nc2cc(C(=O)NCc3ccco3)ccc2c1OCC	u	u	66.0
O=C(N/C(=C\c1ccc(-c2ccccc2)o1)C(=O)N1CCOCC1)c1ccccc1	-10.1%	x	x
O=C(Nc1nc(-c2ccccn2)cs1)c1ccc2c(c1)OCCO2	-18.5%	x	x
Cc1ccc(C(=O)N2CCN(c3cccc(Cl)c3)CC2)cc1C	u	-17.1%	u
CN(C)S(=O)(=O)c1ccc(C(=O)Nc2ccccc2SCCC#N)cc1	15.8µM*	x	x
Cc1ccccc1-c1nc(NCc2cccnc2)c2ccccc2n1	22.4µM*	-23.8%	x
C=C1Cc2c(Cl)cc3[nH]c4c5c3c2[C@@]2(O)[C@@H]1C[C@@H]2C(C)(C)O[C@H]5[C@@H]1CC[C@@]2(O)[C@@]35O[C@@H]3[C@@H](O)[C@@H](C(=O)O)O[C@H]5CC[C@]2(C)[C@@]41C	-6.1%	x	x
COc1cc(NS(=O)(=O)c2ccc(NC(C)=O)cc2)ncn1	18.7%	-7.3%	-0.6
CC1=CC(C)(C(Cl)Cl)C(C)=CC1=O (configuration not stated)	4.7%	-18.9%	-100.0*
O=[N+]([O-])c1ccc(N2CCN(C(=S)Nc3cccc(F)c3)CC2)cc1	14.1µM*	x	x
N#CC1=C(N)C(C#N)(C#N)C(c2cccnc2)C2CN(C(=O)OCc3ccccc3)CC=C12 (configuration not stated)	u	-17.6%	-6.9
Cc1cc([N+](=O)[O-])nn1CCCC(=O)Nc1cccc(Cl)c1Cl	0.8%	x	x
C=CC1=C(C)/C(=C/c2[nH]c(Cc3[nH]c(/C=C4\NC(=O)C(C)=C4C=C)c(C)c3CCC(=O)O)c(CCC(=O)O)c2C)NC1=O	u	-18.9%	x
N#C[C@H]1CN[C@H](N)N[C@@H]1N	4.6%[13.5 µM]	-4.3%	x
Cc1onc(-c2c(Cl)cccc2Cl)c1C(=O)NC(=S)Nc1sc2c(c1C(N)=O)CCC(C)C2 (configuration not stated)	18.9µM*	-5.2%	3.8
S=C(NC1CCCCC1)N1CCN(c2ncccn2)CC1	-14.9%	x	x
COC(=O)CN(C#N)c1nc(NC(C)C)nc(NC(C)C)n1	7.8%	x	x
CC(O)CCCCn1c(=O)c2c(ncn2C)n(C)c1=O (configuration not stated)	-3.5%	x	x
Cc1ccc(C)c(NC(=O)COc2cccc3c2CCN(Cc2ccccc2C)C3=O)c1	u	-9.0%	-21.5
COc1ccccc1C1C2CCCCC2(O)CCN1CC(=O)Nc1ccccc1 (configuration not stated)	u	-6.0%	-103.7*
O=C(c1cccc(Cl)c1)N1CCC(c2nc3ccccc3[nH]2)CC1	-6.1%	x	x
SMILES	ALDH1A1 inh	HPGD block	PNC assembly inh
C=CCOc1ccc(/C=N/O)cc1Cl	3.4%	-18.8%	-11.2
CCCc1cc(=O)oc2cc(C)cc(O)c12	8.91µM*	-14.7%	8.9
COc1ccc(CNC(=O)[C@H](C)[C@@H]2C[C@@]2(C)[C@@H](NC(=O)OCc2ccccc2)c2ccccc2)cc1OC	-3.8%	u	37.2
CN(c1ccccc1)S(=O)(=O)c1cccc(NC(=O)Cn2cnc3c2c(=O)n(C)c(=O)n3C)c1	11.7%	x	45.7
CCOc1ccccc1N1C(=O)CC(Sc2n[nH]c(-c3ccccc3)n2)C1=O (configuration not stated)	11.2µM*	x	x
Cc1ccc2c(c1)N(S(=O)(=O)c1ccc(F)cc1)C(C(C)(C)C)CO2 (configuration not stated)	6.5%	1.4%	-26.5
Cc1ccc(CN(Cc2cc3cc4c(cc3[nH]c2=O)OCCO4)Cc2nnnn2Cc2ccco2)cc1	u	u	-4.0
CCCCNC(=O)CN1CCC2(O)CCCCC2C1c1ccccc1OC (configuration not stated)	u	-3.9%	37.7
CN(C)c1ccc(/C=N/NC(=S)NCc2ccco2)cc1	u	u	-20.5
Cc1ccc(NC(=O)c2c(C)nn(-c3ccccc3)c2Cl)cc1	2.4%	14.1µM*	-18.1
S=C(NCC(c1ccco1)N1CCCC1)Nc1ccccc1 (configuration not stated)	-14.6%	x	x
O=[N+]([O-])c1cc(Br)c(O)c(C=Nc2ccc(N3CCOCC3)cc2)c1	1.9%	x	x
CCOC(=O)C1CCCN(S(=O)(=O)c2cc(OCC(=O)NC3CCCCC3)c(C)cc2Cl)C1 (configuration not stated)	7.08µM*	-5.3%	22.7
CN(C)Cc1ccccc1-c1cncnc1Nc1ccncc1	-4.1%	x	x
